Test results as given in PubChem BioAssay (Tox21).
Records with an inconclusive call do not appear. Activity calls are given as the source filed them. Calls come from the whole dose curve.

Assay: qHTS assay for small molecule disruptors of the mitochondrial membrane potential - cell viability (AID 720634); note: nearly all actives have a fitted effect of over 20% in size;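 for activity change, negative = cytotoxicity: human HepG2 liver cancer cells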
Settings: HepG2 viability, ATP luminescence (CellTiter-Glo), 1 h; series mostly up to 83.2 µM; activity change, negative = cytotoxicity: at the top concentration
Method in brief: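 Cells: HepG2, 2,000/well, attached overnight. Compound 1 hr, 37 C/5% CO2. +m-MPI dye, +CellTiter-Glo 30 min RT. Readout: luminescence (ATP).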
% is set by controls: 0 for no effect and ±100 for the full control effect; potency is the fitted concentration of half-maximal effect.

| Compound | activity change, negative = cytotoxicity | Potency |
| --- | --- | --- |
| CCCCNS(=O)(=O)c1ccc(C)cc1 | -10.6% (inactive) |  |
| CCCCCCCCCCCCCC[N+](C)(C)C |  | inactive |
| O=C(Oc1ccccc1)Oc1ccccc1 | 8.45% (inactive) |  |
| OC1CCCc2ccccc21 (configuration not stated) | 7.43% [at 95.3 µM] (inactive) |  |
| OC[C@H]1O[C@H](O[C@H]2O[C@H](CO)[C@@H](O)[C@H](O)[C@H]2O)[C@H](O)[C@@H](O)[C@@H]1O | 8.1% [at 95.3 µM] (inactive) |  |
| CC(C)CCCCCOC(=O)CCS | 12.1% (inactive) |  |
| CCC(COC(=O)CCS)(COC(=O)CCS)COC(=O)CCS | 13% (inactive) |  |
| COC(=O)Nc1nc2ccc(C(=O)c3ccccc3)cc2[nH]1 | 9.71% [at 39.1 µM] (inactive) |  |
| CC(=O)OCC=C(C)C | 2.41% (inactive) |  |
| CCCCCCOC(=O)C(C)CC (configuration not stated) | 8.67% (inactive) |  |
| COC(=O)c1ccccc1C | 11.7% (inactive) |  |
| CN(C)Cc1cc(C(C)(C)C)c(O)c(C(C)(C)C)c1 | -9.41% (inactive) |  |
| CC/C=C\CCCCCO | 8.07% (inactive) |  |
| Cc1ccc(N/N=c2\c(=O)cc/c(=N\Nc3ccc(S(=O)(=O)O)cc3)c2=O)c(C)c1 | -6.9% (inactive) |  |
| O=C(/C=C/c1ccccc1)OC/C=C/c1ccccc1 | -3.17% (inactive) |  |
| CCC(=O)OC(=O)CC | 5.05% (inactive) |  |
| COc1cc(S(=O)(=O)O)c(C)cc1N=Nc1c(O)ccc2cc(S(=O)(=O)O)ccc12 | -13.7% (inactive) |  |
| O=[N+]([O-])c1cccc(C(F)(F)F)c1 | 7.33% [at 95.3 µM] (inactive) |  |
| CCO[Si](OCC)(OCC)OCC | 2.8% [at 95.3 µM] (inactive) |  |

| Compound | activity change, negative = cytotoxicity | Potency |
| --- | --- | --- |
| Cc1ccc(-c2ccccc2)cc1 | -12.6% (inactive) |  |
| ClCCl | -0.778% (inactive) |  |
| CN1CCCCC1CCN1c2ccccc2Sc2ccc(S(C)=O)cc21 (configuration not stated) |  | inactive |
| C[Si](Cl)(c1ccccc1)c1ccccc1 | -9.93% (inactive) |  |
| NC(=S)NC(N)=S | 3.31% (inactive) |  |
| O=C(O)[C@H](O)[C@@H](O)[C@H](O[C@@H]1O[C@H](CO)[C@H](O)[C@H](O)[C@H]1O)[C@H](O)CO | 4.65% [at 39.1 µM] (inactive) |  |
| CCCCN(CCCC)CC(O)c1cc(Cl)cc2c1-c1ccc(Cl)cc1/C2=C/c1ccc(Cl)cc1 (configuration not stated) | -4.71% (inactive) |  |
| CCCCCc1ccc(Cl)cc1 | -3.02% (inactive) |  |
| C=Cc1cccc(C)c1 | 0.734% (inactive) |  |
| CC(C)OC(=O)C(O)(CC(=O)O)CC(=O)O | -4.08% (inactive) |  |
| Clc1nnc(Cl)c2ccccc12 | 4.06% (inactive) |  |
| [Cl][Pt-2]([Cl])([Cl])[Cl] | 9.08% [at 95.3 µM] (inactive) |  |
| O=S(=O)(O)c1ccc(N=Nc2c(O)ccc3ccccc23)cc1 | -23.5% (inactive) |  |
| CCOC(=O)NNc1ccc(N(CC)CC(C)O)nn1 (configuration not stated) | 10.7% (inactive) |  |
| CC(C)(C)C1CCC(=O)CC1 | -4.35% (inactive) |  |
| C1CCC(SSC2CCCCC2)CC1 | -12.2% (inactive) |  |
| CCN(CC)c1ccc2c(-c3ccc(S(=O)(=O)O)cc3S(=O)(=O)[O-])c3ccc(=[N+](CC)CC)cc-3oc2c1 |  | 70.7 µM (active) |
| COc1ccc(NC(=O)CC(C)=O)cc1 | 6.56% (inactive) |  |
